Calls of active or inactive are those of the source. The calls were made as follows: active = hit-call score of the fitted dose curve at least 0.9, where 1 is the maximum; inactive = score below 0.9.
How the values were obtained:
[1] = APR_HepG2_P-H2AX_72hr: Apredica 72-hour HepG2 Assay for H2AX Phosphorylation (AID 2282916); conditions: imaging, actives raise or lower the signal;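 also: phospho-histone H2A.x immunostain intensity per cell marking DNA damage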
In short: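 Following 72 hr treatment with 0.39–200 uM compound, HepG2 cells were formaldehyde-fixed, permeabilized and stained for phospho-H2A.x; signal was measured by high-content imaging and fitted bidirectionally against DMSO controls.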

[2] = APR_HepG2_MitoMembPot_72hr: Apredica 72-hour HepG2 Assay for Mitochondrial Membrane Potential (AID 2282917); conditions: imaging, actives raise or lower the signal
In short: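 Membrane potential read by MitoTracker Red CMXRos (250 nM, 30 min, pre-fixation) fluorescence imaging of HepG2 after 72 hr exposure. Ten concentrations, 0.39–200 uM, duplicate wells, 0.5% DMSO; fitted in both directions against DMSO baseline.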

[3] = APR_HepG2_MitoticArrest_72hr: Apredica 72-hour HepG2 Assay for Mitotic Arrest (AID 2282918); conditions: high-content imaging, actives raise or lower the signal
In short: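 High-content imaging of fixed human HepG2 cells after 72 h compound exposure (0.39–200 uM, duplicates, 0.5% DMSO); mitotic arrest scored from phospho-histone H3 and nuclear Hoechst staining relative to DMSO.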

[4] = APR_HepG2_MicrotubuleCSK_72hr: Apredica 72-hour HepG2 Assay for Microtubule CSK Stabilty (AID 2282919); conditions: HepG2 microtubule cytoskeleton, high-content imaging, actives raise or lower the signal
In short: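 Read-out is tubulin fluorescence intensity from high-content imaging of HepG2 cells, with nuclei identified by Hoechst 33342. Treatment lasts 72 h at 0.39–200 uM, and curves are fitted bidirectionally against the DMSO negative control.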

[5] = APR_HepG2_P-H2AX_24hr: Apredica 24-hour HepG2 Assay for H2AX Phosphorylation (AID 2282920); conditions: high-content imaging, actives raise or lower the signal
In short: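 High-content imaging of phospho-histone H2A.x immunofluorescence, nuclei counterstained with Hoechst 33342, in fixed HepG2 cells. Compounds ran 0.39–200 uM in duplicate for 24 h, final DMSO 0.5%. Signal change fitted both directions against DMSO.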

[6] = APR_HepG2_StressKinase_72hr: Apredica 72-hour HepG2 Assay for Stress Kinase (AID 2282921); conditions: HepG2 stress kinase (phospho-c-Jun) imaging, actives raise or lower the signal
In short: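 Fluorescence intensity of Cy3-tagged anti-phospho-c-Jun antibody, quantified per cell from Hoechst-defined nuclei across six images per well, served as the read-out following 72 h exposure (0.39–200 uM, 0.5% v/v DMSO).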

[7] = APR_HepG2_StressKinase_24hr: Apredica 24-hour HepG2 Assay for Stress Kinase (AID 2282922); conditions: HepG2 stress kinase (phospho-c-Jun) imaging, actives raise or lower the signal
In short: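 HepG2, 24 hr dosing, 0.39–200 uM in duplicate, 0.5% DMSO; formaldehyde fix (3.7%), 0.5% Triton X-100; anti-phospho-c-Jun + Cy3 secondary, Hoechst counterstain; ArrayScan imaging; bidirectional curve fit vs DMSO baseline.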

[8] = APR_HepG2_p53Act_72hr: Apredica 72-hour HepG2 Assay for p53 Activation (AID 2282923); conditions: high-content imaging, actives raise or lower the signal;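 also: average cellular p53 protein immunofluorescence intensity in HepG2 cells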
In short: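 HepG2 monolayers receive test compounds in duplicate at ten concentrations (0.39 through 200 uM) for 72 hr. They are then formaldehyde-fixed, antibody-labelled for p53, Hoechst-stained and imaged, with activity fitted bidirectionally versus DMSO.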

[9] = APR_HepG2_MitoMass_72hr: Apredica 72-hour HepG2 Assay for Mitochondrial Mass (AID 2282924); conditions: high-content imaging, actives raise or lower the signal;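 also: MitoTracker Red CMXRos stain intensity per cell imaged as mitochondrial mass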
In short: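 HepG2, 72 hr cmpd, 10 conc 0.39–200 uM in dup, DMSO 0.5% v/v. MitoTracker Red CMXRos 250 nM 30 min pre-fix; formaldehyde 3.7% fix 30 min RT. HCS imaging, gain/loss fit vs DMSO.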

[10] = APR_HepG2_NuclearSize_72hr: Apredica 72-hour HepG2 Assay for Nuclear Size (AID 2282925); conditions: high-content imaging, actives raise or lower the signal
In short: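 HepG2; cpd 0.39–200 uM, 10 conc, duplicate; 72 h; DMSO 0.5% v/v; fix 3.7% formaldehyde 30 min RT; Triton permeabilization; Hoechst 2 ug/mL; HCS imaging 20x; nuclear diameter; gain/loss fit vs DMSO.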

[11] = ATG_CRE_CIS: Attagene CIS-FACTORIAL HepG2 Assay for human cAMP Responsive Element (CRE) binding protein 3 (AID 2282926); conditions: HepG2 CRE cis-reporter, Attagene multiplexed mRNA; actives raise or lower the signal
In short: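 Multiplexed transcription-unit reporters transfected into HepG2; 24 h dosing; RT-PCR/capillary electrophoresis fluorescence read-out; bidirectional fit vs DMSO.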

[12] = target: CCAAT/enhancer-binding protein beta (Homo sapiens) (UniProt P17676); assay: ATG_C_EBP_CIS: Attagene CIS-FACTORIAL HepG2 Assay for human CCAAT/Enhancer Binding Protein (C/EBP) beta (AID 2282927); conditions: HepG2 Attagene cis-factorial transcription factor reporter; actives raise or lower the signal
In short: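 Changes in reporter mRNA, rather than exogenous chimeric receptor activity, reflect native C/EBP signalling in transfected HepG2 cells dosed for 24 h; transcripts are detected by RT-PCR and capillary electrophoresis.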

[13] = ATG_DR4_LXR_CIS: Attagene CIS-FACTORIAL HepG2 Assay for human Liver X Receptor (LXR), DR4 submotif (AID 2282929); conditions: HepG2 Attagene DR4 cis-reporter, mRNA transcription; actives raise or lower the signal
In short: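 The endpoint is DR4-element-driven reporter transcripts after 24 h chemical exposure of transfected HepG2 cells. These were measured via RT-PCR and capillary electrophoresis, and gain or loss of signal was fitted relative to DMSO controls.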

[14] = target: Aryl hydrocarbon receptor (Homo sapiens) (UniProt P35869); assay: ATG_Ahr_CIS: Attagene CIS-FACTORIAL HepG2 Assay for human Aryl Hydrocarbon Receptor (Ahr) (AID 2282930); conditions: HepG2 AhR cis-factorial reporter transcription; actives raise or lower the signal
In short: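 HepG2, transient MRTU (cis) transfection, 24 h exposure. RNA → cDNA → PCR → 6-FAM primer extension → HpaI 2 h 37 C → CE. Fit: bidirectional, DMSO baseline.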

[15] = ATG_AP_1_CIS: Attagene CIS-FACTORIAL HepG2 Assay for human Activator Protein 1 (AP-1) (AID 2282931); conditions: HepG2 Attagene cis-factorial AP-1 reporter mRNA; actives raise or lower the signal
In short: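 Readout is reporter transcript level from endogenous transcription factor activity, quantified by RT-PCR with fluorescent primer extension and capillary electrophoresis. Transiently transfected HepG2 cells, 24 h exposure. Curves fitted both directions versus DMSO.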

[16] = ATG_AP_2_CIS: Attagene CIS-FACTORIAL HepG2 Assay for human Activator Protein 2 (AP-2) (AID 2282932); conditions: HepG2 AP-2 cis-reporter, Attagene transcription factor profiling; actives raise or lower the signal
In short: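 Step one: transient transfection of HepG2 with reporter transcription units. Step two: 24 h chemical exposure. Step three: RNA extraction, RT-PCR, labelled fragment analysis by capillary electrophoresis; DMSO serves as baseline.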

[17] = ATG_BRE_CIS: Attagene CIS-FACTORIAL HepG2 Assay for human Bone Morphogenetic Protein (BMP) Response Element (BRE) (AID 2282933); conditions: HepG2 BMP response element reporter, Attagene transcription factor profiling; actives raise or lower the signal
In short: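 Endogenous transcription factor activity at a BMP response element was monitored in transfected HepG2 cells 24 h after dosing. Fluorescent RT-PCR products were resolved by capillary electrophoresis, and activity was fitted in both directions versus DMSO.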

[18] = target: Retinoic acid receptor alpha (Homo sapiens) (UniProt P10276); assay: ATG_DR5_RAR_CIS: Attagene CIS-FACTORIAL HepG2 Assay for human Retinoic Acid Receptor Alpha (RARE), DR5 submotif (AID 2282934); conditions: HepG2 Attagene cis-factorial RARE DR5 reporter, mRNA; actives raise or lower the signal;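 as to AC50: reporter responds to endogenous RAR alpha beta and gamma in HepG2 not RARA alone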
In short: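 HepG2, transient cis-reporter transfection, 24 h exposure. mRNA readout: RT-PCR, FAM label, HpaI cut, capillary electrophoresis. DMSO baseline, gain/loss fitting.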

[19] = target: Transcription factor E2F1 (Homo sapiens) (UniProt Q01094); assay: ATG_E2F_CIS: Attagene CIS-FACTORIAL HepG2 Assay for human E2F Transcription Factor 1 (AID 2282935); conditions: HepG2 Attagene cis-reporter, E2F reporter RNA transcripts; actives raise or lower the signal
In short: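 Total RNA from 24 h-treated, reporter-transfected HepG2 cells undergoes DNase I treatment, oligo(dT) reverse transcription, PCR and 6-FAM primer extension before capillary electrophoresis.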

[20] = ATG_CMV_CIS: Attagene CIS-FACTORIAL HepG2 Assay for human CMV (Internal Marker) (AID 2282928); conditions: HepG2 CMV promoter reporter, transcription factor profiling; actives raise or lower the signal;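 also: endpoint acts as a background internal control marker rather than a target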
In short: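 Endogenous transcription factor activity read in HepG2 via transfected cis-promoter reporter units. After 24 h dosing, reporter mRNA measured by RT-PCR/capillary electrophoresis; gain or loss of signal fit relative to DMSO.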

Measured: AC50

Transcription factor E2F1 (Homo sapiens), sequence (Q01094 whole entry, looked up): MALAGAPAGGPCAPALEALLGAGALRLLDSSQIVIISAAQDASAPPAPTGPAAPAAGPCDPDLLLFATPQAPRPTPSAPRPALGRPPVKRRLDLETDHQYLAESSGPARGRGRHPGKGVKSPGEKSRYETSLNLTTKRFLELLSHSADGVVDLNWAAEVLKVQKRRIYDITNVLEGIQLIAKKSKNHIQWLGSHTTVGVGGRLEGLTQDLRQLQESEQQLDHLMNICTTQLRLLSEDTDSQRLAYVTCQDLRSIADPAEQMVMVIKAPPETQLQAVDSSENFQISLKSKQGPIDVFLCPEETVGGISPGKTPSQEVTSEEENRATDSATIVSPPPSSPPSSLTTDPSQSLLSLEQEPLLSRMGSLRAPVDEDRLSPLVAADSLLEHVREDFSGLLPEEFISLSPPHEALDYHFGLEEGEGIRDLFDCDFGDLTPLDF
Aryl hydrocarbon receptor (Homo sapiens), sequence (P35869 whole entry, looked up): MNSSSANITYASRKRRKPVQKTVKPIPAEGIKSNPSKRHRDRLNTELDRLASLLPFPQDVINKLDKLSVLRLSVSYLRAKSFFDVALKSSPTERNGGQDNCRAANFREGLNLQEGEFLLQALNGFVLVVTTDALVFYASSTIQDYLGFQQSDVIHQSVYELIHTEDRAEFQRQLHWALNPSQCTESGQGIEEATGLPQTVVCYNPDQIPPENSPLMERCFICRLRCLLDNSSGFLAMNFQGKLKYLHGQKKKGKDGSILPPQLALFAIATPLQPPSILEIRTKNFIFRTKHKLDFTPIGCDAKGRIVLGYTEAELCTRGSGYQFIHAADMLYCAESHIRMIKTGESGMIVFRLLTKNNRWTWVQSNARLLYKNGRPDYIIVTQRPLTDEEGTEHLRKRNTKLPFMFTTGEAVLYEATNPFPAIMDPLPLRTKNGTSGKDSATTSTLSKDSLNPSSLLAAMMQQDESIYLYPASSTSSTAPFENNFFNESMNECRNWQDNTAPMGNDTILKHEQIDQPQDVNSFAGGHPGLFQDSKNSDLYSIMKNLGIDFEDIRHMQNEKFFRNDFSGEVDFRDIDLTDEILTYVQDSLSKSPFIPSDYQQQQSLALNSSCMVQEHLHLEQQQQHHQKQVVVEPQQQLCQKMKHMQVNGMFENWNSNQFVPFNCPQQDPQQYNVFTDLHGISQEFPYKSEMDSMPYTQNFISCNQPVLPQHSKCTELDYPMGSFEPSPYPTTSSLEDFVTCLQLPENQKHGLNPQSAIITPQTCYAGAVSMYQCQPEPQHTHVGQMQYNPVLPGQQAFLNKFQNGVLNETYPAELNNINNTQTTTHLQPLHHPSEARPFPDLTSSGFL
Retinoic acid receptor alpha (Homo sapiens), sequence (P10276 whole entry, looked up): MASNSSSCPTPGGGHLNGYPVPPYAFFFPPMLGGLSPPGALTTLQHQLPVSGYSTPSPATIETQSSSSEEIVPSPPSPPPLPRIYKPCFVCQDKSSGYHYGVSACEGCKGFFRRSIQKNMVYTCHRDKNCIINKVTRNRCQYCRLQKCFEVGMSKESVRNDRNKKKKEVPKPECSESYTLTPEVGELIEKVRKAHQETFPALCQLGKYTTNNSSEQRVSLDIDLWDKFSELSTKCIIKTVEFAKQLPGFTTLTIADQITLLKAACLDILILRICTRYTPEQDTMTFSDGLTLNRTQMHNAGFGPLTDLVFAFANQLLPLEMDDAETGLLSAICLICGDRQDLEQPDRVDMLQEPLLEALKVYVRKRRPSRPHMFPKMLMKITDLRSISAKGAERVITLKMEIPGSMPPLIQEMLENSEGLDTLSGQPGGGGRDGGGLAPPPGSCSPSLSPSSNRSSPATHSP
CCAAT/enhancer-binding protein beta (Homo sapiens), sequence (P17676 whole entry, looked up): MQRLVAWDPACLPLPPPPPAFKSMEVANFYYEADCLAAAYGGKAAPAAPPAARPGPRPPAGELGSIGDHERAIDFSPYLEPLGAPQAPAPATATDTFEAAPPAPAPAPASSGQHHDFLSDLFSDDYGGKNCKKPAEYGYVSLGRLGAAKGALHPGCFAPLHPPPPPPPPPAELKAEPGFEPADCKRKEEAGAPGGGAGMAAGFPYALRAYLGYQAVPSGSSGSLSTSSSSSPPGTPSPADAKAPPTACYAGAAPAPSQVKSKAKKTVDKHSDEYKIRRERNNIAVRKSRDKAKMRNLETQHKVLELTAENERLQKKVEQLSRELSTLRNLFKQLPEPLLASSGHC

CCOP(=S)(OCC)Oc1ccc2c(C)c(Cl)c(=O)oc2c1
active: [1] 100 µM | [3] 93.2 µM | [4] 40.5 µM | [18] 1.59 µM
not listed: [20]
inactive: all other assays above

O=C(O)c1cc(Oc2ccc(C(F)(F)F)cc2Cl)ccc1[N+](=O)[O-]
not listed: [8] | [19]
inactive: all other assays above

CCCSP(=O)(OCC)SCCC
not listed: [8] | [19] | [20]
inactive: all other assays above

CCOP(=S)(OCC)SCCSCC
not listed: [4] | [19]
inactive: all other assays above

CCc1cnc(C2=NC(C)(C(C)C)C(=O)N2)c(C(=O)O)c1 (stereo not drawn)
not listed: [8] | [9] | [19] | [20]
inactive: all other assays above

CCCCN(CC)c1c([N+](=O)[O-])cc(C(F)(F)F)cc1[N+](=O)[O-]
active: [18] 20.1 µM
inactive: all other assays above

CC1(C(=O)Nc2ccc(O)c(Cl)c2Cl)CCCCC1
active: [4] 91.7 µM | [11] 10 µM | [15] 30 µM | [17] 39.3 µM
not listed: [9] | [18] | [20]
inactive: all other assays above

C[Si](Cn1cncn1)(c1ccc(F)cc1)c1ccc(F)cc1
active: [13] 48.7 µM | [15] 50 µM | [17] 39.1 µM
not listed: [18] | [19] | [20]
inactive: all other assays above

CCCOCC(=Nc1ccc(Cl)cc1C(F)(F)F)n1ccnc1
active: [20] 7 µM | [13] 1.39 µM | [18] 0.295 µM
not listed: [4] | [19]
inactive: all other assays above

CSc1nnc(C(C)(C)C)c(=O)n1N
not listed: [9] | [14] | [20]
inactive: all other assays above

Cc1ccn2nc(S(=O)(=O)Nc3c(F)cccc3F)nc2n1
not listed: [8] | [9] | [19] | [20]
inactive: all other assays above

CCCCSP(=O)(SCCCC)SCCCC
active: [2] 157 µM | [13] 72.9 µM | [15] 70.1 µM | [17] 40.1 µM | [19] 58.3 µM
not listed: [9] | [20]
inactive: all other assays above

CSC1=N[C@@](C)(c2ccccc2)C(=O)N1Nc1ccccc1
active: [4] 38.6 µM | [11] 4.24 µM | [12] 6.21 µM | [14] 50 µM | [15] 3.2 µM | [17] 5.2 µM
not listed: [18] | [19] | [20]
inactive: all other assays above

C#CCC1=C(C)C(OC(=O)C2C(C=C(C)C)C2(C)C)CC1=O (stereo not drawn)
active: [11] 27.1 µM | [12] 21.7 µM | [13] 50 µM | [14] 78.6 µM | [15] 37.1 µM | [16] 74.9 µM | [17] 9.01 µM | [18] 9.92 µM
inactive: all other assays above
